# The supplement of paper PMC6555819
# Key:
# Assay in all cases: PBM binding z-score (relative to random genomic background probes); higher = stronger binding; sequences stand for … in GC…GCGATTGACAGCGTAGAATGAAGG
# [1] = test system: PPARg:RXRa DBDmut IVT, anti-RXR (DBD mutation: RXRa K156A/R161A, NR concentration 270 nM, RXRa partner concentration 90 nM)
# Procedure, shortened: (§1)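 Binding buffer was PBS pH 7.4 with 2% milk, 0.02% Triton X-100, 1 mM DTT, 0.2 mg/mL BSA and 0.4 mg/ml salmon testes DNA. In it, ligand-free nuclear receptor dimers were incubated 1 h on custom Agilent 4×180K protein-binding microarrays carrying double-stranded probes. Antibodies against each partner (one per run) detected binding, and z-scores were calculated against random background probes after regression normalization of scanned fluorescence.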
# [2] = test system: PPARg:RXRa IVT, anti-PPARg (NR concentration 270 nM, RXRa partner concentration 90 nM)
# Procedure, shortened: as §1
# [3] = test system: PPARg DBDmut:RXRa IVT, anti-PPARg (DBD mutation: PPARg1 K132A/R137A, NR concentration 270 nM, RXRa partner concentration 90 nM)
# Procedure, shortened: as §1
# [4] = test system: PPARg DBDmut IVT, anti-PPARg (DBD mutation: PPARg1 K132A/R137A, NR concentration 270 nM)
# Procedure, shortened: as §1
# [5] = test system: PPARg homodimer (NR concentration 180 nM)
# Procedure, shortened: as §1
# [6] = test system: PXR:RXRa (NR concentration 270 nM, RXRa partner concentration 90 nM)
# Procedure, shortened: as §1
# [7] = test system: PXR homodimer (NR concentration 270 nM)
# Procedure, shortened: as §1
# [8] = test system: RARa:RXR (NR concentration 270 nM, RXRa partner concentration 90 nM)
# Procedure, shortened: as §1
# [9] = test system: RARa homodimer (NR concentration 270 nM)
# Procedure, shortened: as §1
# [10] = test system: RARb:RXRa (NR concentration 270 nM, RXRa partner concentration 90 nM)
# Procedure, shortened: as §1
Sequence,PBM binding z-score [1],PBM binding z-score [2],PBM binding z-score [3],PBM binding z-score [4],PBM binding z-score [5],PBM binding z-score [6],PBM binding z-score [7],PBM binding z-score [8],PBM binding z-score [9],PBM binding z-score [10]
ATATGTAGGTTATCGGGTCATTGAGTTTGCGCAT,7.71,7.5,3.11,1.9,2.89,4.55,10.5,3.82,1.41,2.86
CCTATTAGTTGACCATAAGGGCAACCTAAGCTCG,0.374,0.836,0.365,0.874,1.32,0.876,0.98,1.49,2.27,1.57
TATACATGGTCAAAGGCCAGAGTACGAATGTCGA,-0.282,1.86,1.66,0.812,0.786,0.255,0.252,0.943,0.241,1.6
GCAGTCAGGTGAAACGCAGGTAACTCAGGGTGGC,1.84,0.996,-0.763,-0.908,-0.83,-0.443,-0.701,0.159,-1.13,1.03
AGATTGAGGTTATACGTAGATCAGGGAAGAAAGT,2.54,1.38,1.05,1.23,0.726,1.23,0.75,1.7,0.422,1.28
ACTCTGAGGACAAAGGTCAGAGCTACGCCAGTGA,1.18,4.01,0.601,0.00649,3.26,3.74,0.395,5.19,0.924,4.47
CCTAGTTGGTCAGGAGGTCACGCACCGGATATGA,1.74,4.03,0.246,-0.0131,3.74,4.85,1.04,5.52,2.11,4.06
AGAATGAGGTTATACGTAGAACAGGGAAGAAAGT,4,1.9,1.52,1.09,1.26,1.09,0.773,1.36,-0.459,1.36
CCTCGGTGGACAGAAGGTCAGAGCTGTCCGCTTT,-0.193,0.138,-2.04,-1.69,1.8,1.32,-0.447,1.66,-0.0873,2.56
CCTTACGGGTCACTGATAGGTTATAGCATTTGGA,3.46,3.73,1.18,0.0564,2.47,3.6,0.321,4.43,1.27,4.02
GCTGCTAGGTCAGCTGATGGTCAGCTAAAGCTCG,3.51,2.35,-1.32,-1.88,0.56,-0.015,-1.12,0.983,-1.22,3.57
AGTCAAAGTTCACTAGGTAACGTAAGATTCAGCT,2.87,5.16,1.07,1.01,2.38,3.71,2.66,2.74,0.986,4.72
ACTAGCAGGCCAAGGGGCACTCAAGATTAGTCCG,0.959,1.41,0.105,-0.646,-0.02,-0.175,-0.332,-0.0268,-0.844,1.09
ACTATTAGTTGACTGAGGGCAACCGATACGACGC,0.524,0.702,1.12,0.733,0.7,1.06,1.3,0.779,0.713,1.41
TCTATTAGTTGATTAGGGCAACCGGAACAGCGGA,2.14,1.3,0.694,0.839,1.02,0.35,0.534,0.296,0.818,1.06
TATACAGGTTCAAAGGCCAGAGTACGAATGTCGA,0.255,1.44,0.672,0.97,1.53,2.53,1.35,2.91,1.41,2.2
CGTCCAAGGTCAAAGGTCAGTGGAGAGATGACGG,3.88,5.79,1.38,0.543,4.78,7.21,1.94,8.88,2.17,6.16
CAAACTAGGTCAAAGTCAAAGTCGGTTTGTGCCA,8.48,8.78,4.97,3.93,1.7,1.63,-0.171,2.61,0.68,4.01
TCTCGGAGGACACGAAGGTCCGAGCTTTCCAGAG,1.24,-0.478,-0.785,-1.37,-0.731,-0.253,-0.438,-0.322,-1.26,1.56

Sequence,PBM binding z-score [1],PBM binding z-score [2],PBM binding z-score [3],PBM binding z-score [4],PBM binding z-score [5],PBM binding z-score [6],PBM binding z-score [7],PBM binding z-score [8],PBM binding z-score [9],PBM binding z-score [10]
TGAATGATGTTATAAGATCAGGGAACGTTGCAAA,-1.12,-0.0889,0.204,0.597,-0.0286,-0.22,-0.193,0.123,0.481,-0.32
AGACCGAGGGCACGCTGAGTTGATAGCAGAGTAG,1.14,1.33,-0.432,-1.3,0.2,1.52,-0.245,0.998,-0.487,2.61
GCTAGTTGGTTAGTAAAAGGTCACACACCGGTCG,0.595,2.29,0.167,0.647,4.26,5.09,1.29,6.05,3.17,3.99
CTCGAAAGCTCGGTTGAGGTGAGTATACGGATAA,-0.672,-0.193,-0.22,-0.607,-0.84,-0.305,-0.679,0.034,-0.648,-0.166
CCTAGTTGGTCAGGAGGTCACACTCCGGATATGA,2.49,3.68,0.158,0.204,4.17,4.23,1.2,4.82,1.53,3.72
CCTACTGGGCCAAAGGTCATTGAGTCCAATGCTC,5.06,6.83,0.176,-0.111,2.47,6.16,12.7,5.99,1.14,4.71
GCTGCTAGGTCAACTGATGCTCAGCTAAAGCTCG,4.93,3.92,-0.517,-0.991,1.02,1.26,-0.735,2.18,-0.0559,4.27
CCTAGCTGGTCAGGAGGTCACACACCGGATATGA,0.695,2.85,0.353,0.266,3.15,4.2,0.691,4.65,0.568,3.67
TCTAGATGGTCACGGAGGTCACACACGACGGGTA,2.1,3.58,1.44,1.08,4.17,4.87,2.07,5.06,1.56,3.9
TCATATAGGTAAACAGCTGAAAGTCCGTAAGTTA,3.93,2.25,1.07,0.733,0.646,0.928,0.555,1.19,0.977,0.471
ATTACAGGGTCACTAGGCCAGAGTAGGTACGAAT,3.81,5.92,2.92,2.81,2.63,3.43,0.344,4.32,1.19,4.46
TCTTGTAGATCAATGGAGGTTAAGAAAGTGCGCT,2.04,1.57,0.0784,1.12,-0.199,2.58,0.0457,1.16,0.49,0.504
ATATGTAGGTTAGCTGGTGTCATTCAGACTAGGC,6.77,6.16,2.14,1.6,1.06,1.65,0.392,1.44,0.23,0.987
TCATATAGGTAAAAGGGGAAAGTCGGTGTGGTAA,4.82,3.69,1.31,1.21,1.73,0.624,0.862,1.17,2.27,0.958
CCTGCTTGGTCATGGTCAGCTAATCTACAGTATG,0.417,0.0763,-1.17,-0.614,0.0024,-0.154,-0.228,-0.106,-0.318,1.24
AGTCAAAGTTCATCTATGTAACGTAAGATATGCT,0.144,2.33,0.955,1.14,3.7,5.09,5.26,3.82,1.52,4.89
CCTGCTAGGTCATGGTCAGCTTATCTACAGTATG,4.34,3.48,0.0412,-0.178,1.32,1.35,-0.301,2.36,0.172,3.81
TTTCGGAGGACACGAAGGTCAGAGCTTTCCAGAG,0.209,1.38,-0.89,-0.892,1.79,2.42,1.37,2.56,0.837,3.51
ACAGACAGGTGATGAAGGCAACTCAGGCTATCAT,-0.272,-0.316,0.175,-1.07,-0.119,-0.469,-0.142,0.0224,0.0844,0.0179
